Assay outcomes: PubChem, National Center for Advancing Translational Sciences (NCATS)
This is one part of a sample in which hits are shown more often than they occur.
SARS PLP yeast: qHTS of Yeast-based Assay for SARS-CoV PLP; S. cerevisiae expressing SARS-CoV PLpro, growth rescue; Potency, µM (doses to about 32.9 µM), without a hit: at the top dose activity, positive = growth rescue, actives largely listed as activators; actives 0.19% (n = 330,000); AID 485353, 2010; note: potency is the fitted concentration of half-maximal effect; 0% is about no effect; nearly all actives have a fitted effect of over 55% in size
NS1 inh: qHTS Assay for Inhibitors of Influenza NS1 Protein Function. Potency, µM (highest dose often 46.1 µM), for the others: at the top dose activity, positive = more growth. actives 0.4% (n = 270,000). AID 2326, 2010; note: potency is the fitted concentration of half-maximal effect; actives are rising curves; nearly all actives have a fitted effect of over 50% in size
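Read-out: OD600 growth recovery of NS1-expressing budding yeast. Cells grown overnight at 30C in -URA glucose medium, washed, resuspended and diluted 1:100 in 2% galactose assay medium, pH 6.0. Same strain lacking NS1 served as positive control.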
Tb PYK inh: qHTS of Trypanosoma Brucei Inhibitors; pyruvate kinase (Trypanosoma brucei), Q57TT1; TbPYK enzyme, Kinase-Glo Plus ATP luminescence, 45 min; Potency, µM (titrated, usually from 76.8 µM), without a hit: top-dose activity, negative = inhibition, most hits filed as inhibitors; actives 0.12% (n = 410,000); active = well fitted curve in the direction sought with a large enough effect; an effect the other way counts as inactive or inconclusive; note: potency is the fitted concentration of half-maximal effect; % is set by controls: 0 for no effect and ±100 for the full control effect; nearly all actives have a fitted effect of over 50% in size
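Readout: single end-point luminescence (Kinase-Glo Plus, 10 min). Reaction conditions were TbPYK/substrate plus 130 uM ADP, 45 min at RT, pH 7.2 TEA buffer. No-enzyme wells served as controls, and data were normalized before concentration-response fitting.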
Shiga toxin inh: A qHTS for Small Molecule Inhibitors of Shiga Toxin; Vero cells, Shiga toxin protein synthesis inhibition reporter; inhibition, % at 38.7 µM; actives 9.2% (n = 290,000); AID 2315, 2010; in the data active = inhibition mostly above about 28%, no sharp cut-off; inactive = mostly below about 43%; note: 0% is about no effect
LmPK inh: qHTS Assay for Inhibitors of Leishmania Mexicana Pyruvate Kinase (LmPK). Q27686. purified LmPK, Kinase-Glo ATP luminescence, 1 h. Potency, µM (doses to about 57.5 µM), for the others: at the top dose activity change, negative = inhibition, hits mostly inhibitors. actives 0.37% (n = 290,000). AID 1721, 2009; active = well fitted curve in the direction sought with a large enough effect; an effect the other way counts as inactive or inconclusive; note: potency is the fitted concentration of half-maximal effect; % is set by controls: 0 for no effect and ±100 for the full control effect
Target sequence (Q27686 whole entry, looked up): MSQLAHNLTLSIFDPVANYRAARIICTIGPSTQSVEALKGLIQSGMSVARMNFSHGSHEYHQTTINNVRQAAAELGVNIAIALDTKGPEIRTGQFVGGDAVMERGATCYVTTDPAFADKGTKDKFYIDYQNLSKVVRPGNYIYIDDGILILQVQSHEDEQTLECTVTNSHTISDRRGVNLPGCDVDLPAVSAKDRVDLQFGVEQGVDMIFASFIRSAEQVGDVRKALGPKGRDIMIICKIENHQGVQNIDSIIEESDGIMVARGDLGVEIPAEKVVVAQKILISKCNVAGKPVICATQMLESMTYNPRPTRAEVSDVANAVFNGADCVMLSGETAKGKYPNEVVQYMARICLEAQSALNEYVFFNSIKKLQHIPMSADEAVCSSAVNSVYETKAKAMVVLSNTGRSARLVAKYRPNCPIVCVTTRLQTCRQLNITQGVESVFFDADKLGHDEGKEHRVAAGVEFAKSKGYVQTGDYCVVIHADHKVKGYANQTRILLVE
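qHTS format; LmPK 0.1 nM; substrates PEP 0.5 mM and ADP 0.1 mM. One-hour room-temperature incubation, then coupled luciferase luminescence; 0.5 nM enzyme wells mark activation.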
CHX counter: Cycloheximide Counterscreen for Small Molecule Inhibitors of Shiga Toxin. cell reporter, cycloheximide protein synthesis inhibition counterscreen. max response, %. actives 12% (n = 300,000). AID 2314, 2010; in the data active = max response mostly above about 13%, no sharp cut-off; inactive = mostly below about 14%; note: read at 38.3 µM for the half of the compounds with a filed dose; 0% is about no effect
Starred values were filed as active, the others as inactive; ? = inconclusive; . = not tested or not shown. Unless noted, calls come from the whole dose curve.

SMILES | SARS PLP yeast | NS1 inh | Tb PYK inh | Shiga toxin inh | LmPK inh | CHX counter
CCOC(=O)CCSc1nc(C)c2ccccc2n1 | -5% | -63% | 0% | 57* | 6% | 18*
COc1ccccc1-c1cnn2c(NCCc3ccccc3)cc(C)nc12 | -2% | -8% | 1% | 75* | 0% | 34*
Cc1ccccc1S(=O)(=O)Cc1ccc(C(=O)N2CCN(c3ccccc3F)CC2)o1 | -5% | -5% | 0% | -5 | -1% | -3
Cc1cc(C)nc(Sc2ncnc3c2oc2ccccc23)n1 | -7% | 4% | -7% | 50* | -7% | 28
CCOc1cc(/C=C(\C#N)c2nc3ccccc3[nH]2)ccc1OC(C)C(=O)O (stereo not drawn) | -1% | 10% | -3% | 77* | -2% | 30*
Cc1cc(C(=O)NCc2cccs2)ccc1[N+](=O)[O-] | -20% | -2% | 4% | 7 | -5% | 14*
Cc1c(Cl)cccc1NC(=O)Nc1nnc(N(C)C2CCCCC2)s1 | . | . | 4% | . | . | .
COc1cc(OC)c(C(=O)O/N=C(\N)c2cccc(C)c2)cc1OC | -10% | -3% | -5% | 82* | -1% | 50*
CC(C)Cn1[nH]c2c3c(ccc2c1=O)C(=O)c1ccccc1C3=O | -10% | 2% | -9% | 61 | -28% | 27*
Cc1nn(-c2ccc(Cl)cc2Cl)c(=O)c2ccccc12 | 27% | -6% | 0% | -3 | 1% | 4
CC(=O)N1N=C(c2cccc([N+](=O)[O-])c2)OC1c1ccccc1Cl (stereo not drawn) | -11% | -17% | 3% | 18 | 7% | -3
Cc1occc1C(=O)Nc1cccc2ccccc12 | -85% | -99% | -11% | 67* | 25µM* | 56*
O=C(C=Cc1ccccc1)Nc1ccccc1 | . | . | -16% | . | . | .
COc1ccc(-c2cc3ccc(OCC(=O)NCC4CCC(C(=O)O)CC4)cc3oc2=O)cc1 (stereo not drawn) | ? | 8% | -4% | 29* | 0% | 27*
Cc1cc(/C=C2\SC(=S)N(Cc3ccco3)C2=O)c(C)n1-c1ccccc1 | -6% | ? | 4% | 80* | 0% | 73*
CCN(Cc1ccccc1)S(=O)(=O)c1cc(C(=O)NC2CCCCCC2)ccc1OC | 5% | 26% | 2% | 7 | 4% | 7
CC1=C(C(=O)N2CCCCCC2)CC(CC(=O)NCc2ccco2)C(=O)N1Cc1ccccc1 (stereo not drawn) | . | . | 2% | . | . | .
O=C(c1ccccc1)N1CCc2ccccc21 | -2% | ? | 6% | 20 | -1% | 19
Cc1c(-c2nnc(SCC(=O)Nc3ccc(Br)cc3)o2)nnn1-c1ccc(F)cc1 | . | . | -1% | . | . | .
COc1cc(C(=O)NCC2CCCO2)ccc1OCc1ccccc1Cl (stereo not drawn) | 6% | -36% | 4% | 37 | -1% | 16*
NC(=O)CNC(=O)C1CCN(S(=O)(=O)c2ccc(-n3cnnn3)cc2)CC1 | 1% | 6% | -3% | 2 | -1% | -8
CCN(CC)C(=O)c1ccc(N2C(=O)C3CC=C(Cl)CC3C2=O)cc1 (stereo not drawn) | 2% | -11% | -4% | -9 | -4% | -2
Fc1ccc(C2CCCN2Cc2nc(Cc3ccccc3F)no2)cc1 (stereo not drawn) | -4% | -10% | -2% | 19 | -2% | 13*
N/C(=N\OC(=O)CCC1CCCC1)c1cccc([N+](=O)[O-])c1 | -27% | -15% | -1% | 28 | 3% | 18*
COc1ccc(S(=O)(=O)c2cn(C)c3cc(N4CCCCCC4)c(F)cc3c2=O)cc1 | . | . | -5% | . | . | .
O=[N+]([O-])c1ccccc1N/N=C/c1ccc2c(c1)OCO2 | -1% | -5% | -21% | 68* | ? | 40*
CCCc1nnc(NC(=O)Cn2c(=O)oc3cc(Br)ccc32)s1 | -1% | 2% | -6% | -3 | 2% | -4
COCCCN=C1NN=C(c2cc(C)n(Cc3ccccc3Cl)c2C)CS1 | 0% | . | ? | 45* | -3% | 22*
O=C(N/N=C/c1ccc([N+](=O)[O-])cc1)c1cnccn1 | 1% | -6% | -5% | -5 | 4% | 7
C=CCNCc1ccccc1[N+](=O)[O-] | -6% | . | -13% | . | . | .
